Source: the supplement of paper PMC10849652
About 7,900 targets were measured; listed, in parts, are those with a hit and a random draw of the rest. About 0.6% of all pairs of compound and target were hits.

compound: CC[C@H](C)[C@@H](C(=O)N[C@@H]([C@@H](C)O)C(=O)N[C@@H](CC(C)C)C(=O)[C@]1(CO1)C)NC(=O)[C@H]([C@@H](C)CC)N(C)C(=O)C [epoxomicin]; experiment: log2 fold change, soluble protein after heating vs DMSO (PISA); higher = thermal stabilisation; K562 cells, 10 uM, 30 min; active = over 0.2 and 3.5 SD of the protein, either way, in both replicates (recomputed)
In short: (§1)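 Soluble protein was quantified by TMTpro 16plex LC-MS/MS after channel sums were equalised. It was obtained as the supernatant after 21,000xg for 90 min from pooled aliquots of K562 cells (2×10^6 cells/mL, 10 μM compound, 30 min) heated for 3 min across 48°C-58°C and extracted in PBS with 0.5% NP-40 at 4°C. Thermal stability values are relative to control samples and come from duplicates. They are given as log2 fold changes.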

Sequence of UniProt Q9UKL0 (Q9UKL0 whole entry, looked up): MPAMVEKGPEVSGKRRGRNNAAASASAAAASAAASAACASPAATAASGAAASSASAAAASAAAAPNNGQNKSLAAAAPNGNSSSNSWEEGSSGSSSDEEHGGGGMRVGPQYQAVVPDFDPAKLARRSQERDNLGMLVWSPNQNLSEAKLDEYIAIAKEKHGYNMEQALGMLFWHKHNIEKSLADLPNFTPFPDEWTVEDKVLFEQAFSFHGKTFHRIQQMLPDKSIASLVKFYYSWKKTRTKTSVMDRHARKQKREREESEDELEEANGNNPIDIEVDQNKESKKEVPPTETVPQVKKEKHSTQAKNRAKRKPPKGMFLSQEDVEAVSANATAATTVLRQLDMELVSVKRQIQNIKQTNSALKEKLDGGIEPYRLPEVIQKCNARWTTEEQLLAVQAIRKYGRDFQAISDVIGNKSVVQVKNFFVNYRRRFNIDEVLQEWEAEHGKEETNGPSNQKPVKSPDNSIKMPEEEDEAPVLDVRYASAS
Sequence of UniProt P63208 (P63208 whole entry, looked up): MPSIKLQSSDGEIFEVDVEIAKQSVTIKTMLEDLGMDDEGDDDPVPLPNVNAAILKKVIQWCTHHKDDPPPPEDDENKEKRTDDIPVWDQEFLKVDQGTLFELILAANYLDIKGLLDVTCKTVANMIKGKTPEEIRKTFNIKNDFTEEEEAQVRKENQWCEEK
Sequence of UniProt P49756 (P49756 whole entry, looked up): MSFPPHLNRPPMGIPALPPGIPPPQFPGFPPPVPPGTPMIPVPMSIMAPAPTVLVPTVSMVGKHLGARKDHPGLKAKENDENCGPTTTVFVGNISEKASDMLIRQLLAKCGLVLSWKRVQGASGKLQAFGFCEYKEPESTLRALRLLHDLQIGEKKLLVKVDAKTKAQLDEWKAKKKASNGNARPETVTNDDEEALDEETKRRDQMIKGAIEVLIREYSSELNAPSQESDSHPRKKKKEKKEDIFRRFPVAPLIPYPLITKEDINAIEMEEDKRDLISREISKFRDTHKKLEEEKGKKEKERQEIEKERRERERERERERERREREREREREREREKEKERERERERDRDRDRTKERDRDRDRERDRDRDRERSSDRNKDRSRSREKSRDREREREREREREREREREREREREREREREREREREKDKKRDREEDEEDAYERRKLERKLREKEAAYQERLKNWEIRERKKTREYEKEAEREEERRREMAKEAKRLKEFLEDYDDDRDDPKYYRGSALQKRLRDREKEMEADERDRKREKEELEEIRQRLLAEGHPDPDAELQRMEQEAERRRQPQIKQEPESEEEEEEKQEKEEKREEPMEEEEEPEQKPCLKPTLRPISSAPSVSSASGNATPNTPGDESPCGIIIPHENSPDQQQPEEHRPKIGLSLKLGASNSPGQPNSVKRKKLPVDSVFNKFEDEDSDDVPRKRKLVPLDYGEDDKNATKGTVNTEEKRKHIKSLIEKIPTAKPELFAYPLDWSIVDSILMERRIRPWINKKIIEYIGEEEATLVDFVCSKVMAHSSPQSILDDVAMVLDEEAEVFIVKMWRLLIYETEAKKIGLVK
Sequence of UniProt Q15436 (Q15436 whole entry, looked up): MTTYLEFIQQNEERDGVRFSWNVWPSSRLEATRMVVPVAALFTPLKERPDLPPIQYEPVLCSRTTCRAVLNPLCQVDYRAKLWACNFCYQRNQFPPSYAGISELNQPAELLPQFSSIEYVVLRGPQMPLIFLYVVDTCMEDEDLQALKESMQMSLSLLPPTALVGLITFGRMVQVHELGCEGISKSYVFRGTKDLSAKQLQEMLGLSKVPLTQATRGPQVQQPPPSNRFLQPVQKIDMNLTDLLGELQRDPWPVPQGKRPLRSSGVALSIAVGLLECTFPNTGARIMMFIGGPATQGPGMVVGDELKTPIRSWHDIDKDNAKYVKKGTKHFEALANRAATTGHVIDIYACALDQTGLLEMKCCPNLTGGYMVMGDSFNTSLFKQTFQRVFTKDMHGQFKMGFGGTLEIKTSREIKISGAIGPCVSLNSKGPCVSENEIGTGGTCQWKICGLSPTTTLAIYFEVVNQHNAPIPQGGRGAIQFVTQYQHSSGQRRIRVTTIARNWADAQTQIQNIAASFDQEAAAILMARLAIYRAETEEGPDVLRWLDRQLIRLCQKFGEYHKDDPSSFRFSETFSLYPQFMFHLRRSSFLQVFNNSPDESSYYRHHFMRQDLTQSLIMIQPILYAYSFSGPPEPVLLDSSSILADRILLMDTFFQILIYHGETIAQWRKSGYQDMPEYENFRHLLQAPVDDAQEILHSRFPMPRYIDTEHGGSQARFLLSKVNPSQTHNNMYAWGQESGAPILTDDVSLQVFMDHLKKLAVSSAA
Sequence of UniProt O94979 (O94979 whole entry, looked up): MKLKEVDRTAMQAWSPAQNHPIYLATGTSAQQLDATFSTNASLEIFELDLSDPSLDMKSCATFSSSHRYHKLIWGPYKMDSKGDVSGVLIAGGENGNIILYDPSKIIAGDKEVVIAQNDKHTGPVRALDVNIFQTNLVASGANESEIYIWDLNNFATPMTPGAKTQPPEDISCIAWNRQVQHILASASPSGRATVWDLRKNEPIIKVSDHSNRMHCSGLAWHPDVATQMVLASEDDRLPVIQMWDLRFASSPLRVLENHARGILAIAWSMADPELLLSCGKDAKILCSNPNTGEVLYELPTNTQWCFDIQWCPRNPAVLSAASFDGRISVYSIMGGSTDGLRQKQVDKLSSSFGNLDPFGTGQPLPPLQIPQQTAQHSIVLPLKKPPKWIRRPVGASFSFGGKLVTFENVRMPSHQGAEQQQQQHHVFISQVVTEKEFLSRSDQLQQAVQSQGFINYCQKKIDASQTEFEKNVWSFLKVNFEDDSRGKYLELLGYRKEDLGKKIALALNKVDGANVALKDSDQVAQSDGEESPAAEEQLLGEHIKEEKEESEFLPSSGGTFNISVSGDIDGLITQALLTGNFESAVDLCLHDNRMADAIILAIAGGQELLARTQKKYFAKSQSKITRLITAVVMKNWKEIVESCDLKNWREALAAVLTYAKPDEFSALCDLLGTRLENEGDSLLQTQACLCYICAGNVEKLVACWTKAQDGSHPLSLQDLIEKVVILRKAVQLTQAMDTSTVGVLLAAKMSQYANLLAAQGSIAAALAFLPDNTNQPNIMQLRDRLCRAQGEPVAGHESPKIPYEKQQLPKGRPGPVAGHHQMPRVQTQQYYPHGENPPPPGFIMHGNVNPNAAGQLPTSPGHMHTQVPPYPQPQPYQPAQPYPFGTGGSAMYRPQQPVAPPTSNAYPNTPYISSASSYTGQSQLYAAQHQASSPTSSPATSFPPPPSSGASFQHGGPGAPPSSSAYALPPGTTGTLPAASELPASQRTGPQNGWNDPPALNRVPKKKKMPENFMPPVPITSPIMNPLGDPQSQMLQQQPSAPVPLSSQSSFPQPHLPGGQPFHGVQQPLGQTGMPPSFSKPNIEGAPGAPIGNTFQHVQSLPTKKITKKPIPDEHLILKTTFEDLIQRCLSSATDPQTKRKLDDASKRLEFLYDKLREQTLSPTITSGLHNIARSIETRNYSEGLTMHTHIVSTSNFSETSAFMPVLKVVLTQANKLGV
Sequence of UniProt Q13546 (Q13546 whole entry, looked up): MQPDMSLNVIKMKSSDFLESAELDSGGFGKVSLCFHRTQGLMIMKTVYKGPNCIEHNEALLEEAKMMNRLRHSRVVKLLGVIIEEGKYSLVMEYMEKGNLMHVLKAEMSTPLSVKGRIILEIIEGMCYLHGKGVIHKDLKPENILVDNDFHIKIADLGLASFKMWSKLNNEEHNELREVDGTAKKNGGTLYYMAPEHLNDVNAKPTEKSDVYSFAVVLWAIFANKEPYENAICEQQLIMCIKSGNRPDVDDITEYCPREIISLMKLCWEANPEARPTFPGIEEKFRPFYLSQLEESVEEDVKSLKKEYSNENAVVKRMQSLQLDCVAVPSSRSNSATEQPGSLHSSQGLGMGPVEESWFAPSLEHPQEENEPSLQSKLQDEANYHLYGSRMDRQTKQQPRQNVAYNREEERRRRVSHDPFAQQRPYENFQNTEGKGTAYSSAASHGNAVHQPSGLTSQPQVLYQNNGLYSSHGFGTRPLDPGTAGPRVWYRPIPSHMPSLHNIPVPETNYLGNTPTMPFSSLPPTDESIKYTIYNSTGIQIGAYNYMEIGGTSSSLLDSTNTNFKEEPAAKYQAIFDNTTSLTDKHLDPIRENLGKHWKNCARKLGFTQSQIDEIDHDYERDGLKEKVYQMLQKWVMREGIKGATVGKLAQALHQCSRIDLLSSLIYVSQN
Sequence of UniProt Q8NBJ9 (Q8NBJ9 whole entry, looked up): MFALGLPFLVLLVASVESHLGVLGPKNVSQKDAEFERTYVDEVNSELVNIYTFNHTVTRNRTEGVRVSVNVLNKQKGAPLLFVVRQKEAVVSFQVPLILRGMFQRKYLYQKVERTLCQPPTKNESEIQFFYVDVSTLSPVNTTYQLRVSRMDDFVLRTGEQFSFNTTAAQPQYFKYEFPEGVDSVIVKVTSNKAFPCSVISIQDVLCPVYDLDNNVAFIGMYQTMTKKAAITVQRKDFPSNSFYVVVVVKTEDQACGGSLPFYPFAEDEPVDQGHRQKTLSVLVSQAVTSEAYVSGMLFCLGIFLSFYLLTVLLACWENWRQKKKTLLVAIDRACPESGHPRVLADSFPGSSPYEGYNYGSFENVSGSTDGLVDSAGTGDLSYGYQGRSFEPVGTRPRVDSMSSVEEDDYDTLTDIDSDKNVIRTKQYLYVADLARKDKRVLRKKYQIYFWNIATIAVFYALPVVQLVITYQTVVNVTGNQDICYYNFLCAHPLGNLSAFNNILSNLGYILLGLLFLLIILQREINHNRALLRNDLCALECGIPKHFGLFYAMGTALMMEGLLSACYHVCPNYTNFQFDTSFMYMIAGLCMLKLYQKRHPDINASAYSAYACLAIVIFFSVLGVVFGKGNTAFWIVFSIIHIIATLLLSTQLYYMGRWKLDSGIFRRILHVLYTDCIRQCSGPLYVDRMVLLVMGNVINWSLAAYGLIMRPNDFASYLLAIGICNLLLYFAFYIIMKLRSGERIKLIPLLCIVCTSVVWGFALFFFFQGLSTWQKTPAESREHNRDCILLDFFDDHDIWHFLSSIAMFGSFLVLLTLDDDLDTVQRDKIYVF

log2 fold change, inactive:
SEC23A (UniProt Q15436) -0.016, SCAF8 isoform 2 (UniProt Q9UPN6) 0.101, RIPK1 (UniProt Q13546) -0.01, RBM25 (UniProt P49756) 0.015, RAC3 (UniProt P60763) -0.008, SIDT2 isoform 2 (UniProt Q8NBJ9) 0.002, RCOR1 (UniProt Q9UKL0) 0.002, SKP1 (UniProt P63208) 0.034, SEC31A (UniProt O94979) 0.034, RPS9 (UniProt P46781) -0.24, RSL1D1 (UniProt O76021) -0.517

compound: CCn1c(C(=O)N(C2CC2)C2CC2)cc2c3c(ncn3C)c(Nc3cc(C)n(C)n3)nc21; experiment: as above
In short: as §1

log2 fold change, inactive:
RBM22 (UniProt Q9NW64) -0.018, RUFY1 (UniProt Q96T51) 0.009, RARS (UniProt P54136) -0.099, RHEB (UniProt Q15382) 0.022, RALA (UniProt P11233) 0.021, SDHAF2 (UniProt Q9NX18) 0.053, ROCK2 (UniProt O75116) -0.028, RPS18 (UniProt P62269) -0.029, RPS20 isoform 2 (UniProt P60866) -0.02, RBM12 (UniProt Q9NTZ6) -0.08, RPS6KA2 isoform 2 (UniProt Q15349) 0.133, SEH1L isoform 1 (UniProt Q96EE3) -0.009, SCAF11 (UniProt Q99590) -0.007, SLC12A9 (UniProt Q9BXP2) 0.037, RNF14 (UniProt Q9UBS8) 0.002, RARS2 (UniProt Q5T160) 0.013, SDHC (UniProt Q99643) 0.018, RBM17 (UniProt Q96I25) -0.271, RPS6KA1 isoform 2 (UniProt Q15418) 0.127, RB1CC1 (UniProt Q8TDY2) -0.118, RECQL (UniProt P46063) 0.009, SHROOM2 (UniProt Q13796) -0.203, SLBP (UniProt Q14493) -0.03, SEC23A (UniProt Q15436) 0.017, SCAF8 isoform 2 (UniProt Q9UPN6) -0.003, RIPK1 (UniProt Q13546) -0.046, RBM25 (UniProt P49756) -0.104, RAC3 (UniProt P60763) 0.051, SIDT2 isoform 2 (UniProt Q8NBJ9) -0.014, RCOR1 (UniProt Q9UKL0) -0.002, SKP1 (UniProt P63208) 0.035, SEC31A (UniProt O94979) -0.044, RPS9 (UniProt P46781) 0.025, RSL1D1 (UniProt O76021) -0.065
